Test results: ChEMBL document CHEMBL1157539, “Thousands of chemical starting points for antimalarial lead identification” (Nature, 2010)

Columns and labels:
Assay type in all cases: functional
[1] = tested on: Plasmodium falciparum; test: GSK_TCMDC: Inhibition of Plasmodium falciparum 3D7 in whole red blood cells, using parasite LDH activity as an index of growth. Test compounds present at 2uM
[2] = tested on: Plasmodium falciparum; test: GSK_TCMDC: Inhibition of Plasmodium falciparum Dd2 in whole red blood cells, using parasite LDH activity as an index of growth. Test compounds present at 2uM
[3] = tested on: HepG2; test: GSK_TCMDC: Percent inhibition of human HepG2 cell line. Test compounds present at 10uM.

COc1ccc(CCNC(=O)c2cc(C)ccc2O)cc1-c1ccc(C(C)(C)C)cc1
Inhibition [1]: 97% | Inhibition [2]: 94% | Inhibition [3]: 1%

Cc1nn(C)c(C)c1CN(Cc1nc(-c2cccc(Oc3ccccc3)c2)oc1C)C1CC1
Inhibition [1]: 100% | Inhibition [2]: 98% | Inhibition [3]: 7%

CC1(C)N=C(N)N=C(Nc2ccc(F)c(F)c2)N1.Cl
Inhibition [1]: 91% | Inhibition [2]: 1% | Inhibition [3]: 59%
